Experimental data from PubChem BioAssay (NCATS).
Inconclusive results are not listed. Calls of active or inactive are those of the source. Unless noted, the call rests on the fitted dose curve.

What was measured:
[1] = qHTS for Inhibitors of the Functional Ribonucleoprotein Complex (vRNP) of Lassa (LASV) Arenavirus: LASV Primary Screen - GLuc reporter signal (AID 1347082; calls by dose curve; tested in HEK293 reporter line; further: nearly all actives have a fitted effect of over 60% in size; further: potency means the concentration at half of the fitted maximal effect)
[2] = qHTS for Inhibitors of the Functional Ribonucleoprotein Complex (vRNP) of Lymphocytic Choriomeningitis Arenaviruses (LCMV): Viability assay - alamar blue signal for LCMV Primary Screen (AID 1347085; calls by dose curve; tested in HEK293 reporter line; further: nearly all actives have a fitted effect of over 80% in size)
[3] = target: Nucleoprotein (Lymphocytic choriomeningitis virus (strain Armstrong)) (UniProt P09992); assay: qHTS for Inhibitors of the Functional Ribonucleoprotein Complex (vRNP) of Lymphocytic Choriomeningitis Arenaviruses (LCMV): LCMV Primary Screen - GLuc reporter signal (AID 1347086); further: nearly all actives have a fitted effect of over 70% in size; further: potency means the concentration at half of the fitted maximal effect
[4] = Cytotoxicity counterscreen for inhibitors of SARS-CoV-2 cell entry (AID 1645845); further: nearly all actives have a fitted effect of over 50% in size
In short: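 HEK293-ACE2 cells (Expi293F stably expressing human ACE2) seeded overnight, then compound for 1 h plus 48 h at 37C. Viability as ATP content by luminescence; normalized to wells with cells and media-only wells.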

[5] = Primary qHTS to identify inhibitors of SARS-CoV-2 cell entry (AID 1645846); conditions: activity change, negative = inhibition: at 57.1 µM (top of the series) unless noted; further: nearly all actives have a fitted effect of over 45% in size; further: potency means the concentration at half of the fitted maximal effect
In short: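 Inhibition of spike-mediated entry was scored in human ACE2-transfected Expi293F cells. Particles were MLV-pseudotyped with Wuhan-Hu-1 S carrying a 19-aa C-terminal deletion; signal was luciferase after two days, scaled between spike PP and fusion-protein-free PP.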

[6] = target: Alpha-galactosidase (Coffea arabica) (UniProt Q42656); assay: Counterscreen for Glucocerebrosidase Inhibitors: qHTS Assay for Coffee Bean alpha-Galactosidase at pH 4.5 (AID 957; active means well fitted curve in the direction sought with a large enough effect; an effect the other way counts as inactive or inconclusive)
In short: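 AC50 values derive from Hill-equation modeling of concentration-response data, normalized to no-enzyme and full-activity controls. The pH 4.5 citrate assay used 2 nM coffee bean enzyme and 80 uM fluorogenic substrate for 20 min.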

[7] = target: Alpha-galactosidase (Coffea arabica) (UniProt Q42656); assay: Counterscreen for Glucocerebrosidase Inhibitors: qHTS Assay for Coffee Bean alpha-Galactosidase at pH 5.9 (AID 998; active means well fitted curve in the direction sought with a large enough effect; an effect the other way counts as inactive or inconclusive)
In short: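 Green coffee bean enzyme (2 nM) with 4-methylumbelliferyl alpha-D-galactopyranoside (80 uM) in 50 mM citric acid, 0.005% Tween-20, pH 5.9, 20 min at room temperature; compounds 0.7 nM–77 uM. Stopped at pH 10, fluorescence Ex365/Em440; Hill-fit AC50.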

[8] = Validation screen for inhibitors of Lassa infection (AID 463096); further: potency means the concentration at half of the fitted maximal effect
[9] = Inducers of the Endoplasmic Reticulum Stress Response (ERSR) in human glioma: Validation (AID 504836; active means well fitted curve in the direction sought with a large enough effect; an effect the other way counts as inactive or inconclusive)
In short: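 Stably transfected U87-MG glioma cells carrying a GRP78-based luciferase sensor; 16 h compound incubation. Luminescence end-point read 10 min after Bright-Glo addition at room temperature.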

[10] = Confirmatory qHTS to identify inhibitors of SARS-CoV-2 cell entry (AID 1645844); further: potency means the concentration at half of the fitted maximal effect; nearly all actives have a fitted effect of over 45% in size
In short: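 HEK293-ACE2 cells were pretreated 1 h with compound, then infected with MLV-based pseudoparticles bearing C-terminally truncated Wuhan-Hu-1 spike for 48 h at 37C; luciferase luminescence normalized to spike PP and bald PP wells.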

[11] = VSVG counterscreen qHTS to identify inhibitors of SARS-CoV-2 cell entry (AID 1645847); further: potency means the concentration at half of the fitted maximal effect; nearly all actives have a fitted effect of over 65% in size
In short: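 Luminescence from a luciferase reporter, normalised to bald particle and VSV-G pseudotyped particle wells, is the read-out. Cells are HEK293 expressing human ACE2, exposed to compound 1 h before a 48 h particle infection at 37 °C.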

Sequence of Nucleoprotein (Lymphocytic choriomeningitis virus (strain Armstrong)) (P09992 whole entry, looked up): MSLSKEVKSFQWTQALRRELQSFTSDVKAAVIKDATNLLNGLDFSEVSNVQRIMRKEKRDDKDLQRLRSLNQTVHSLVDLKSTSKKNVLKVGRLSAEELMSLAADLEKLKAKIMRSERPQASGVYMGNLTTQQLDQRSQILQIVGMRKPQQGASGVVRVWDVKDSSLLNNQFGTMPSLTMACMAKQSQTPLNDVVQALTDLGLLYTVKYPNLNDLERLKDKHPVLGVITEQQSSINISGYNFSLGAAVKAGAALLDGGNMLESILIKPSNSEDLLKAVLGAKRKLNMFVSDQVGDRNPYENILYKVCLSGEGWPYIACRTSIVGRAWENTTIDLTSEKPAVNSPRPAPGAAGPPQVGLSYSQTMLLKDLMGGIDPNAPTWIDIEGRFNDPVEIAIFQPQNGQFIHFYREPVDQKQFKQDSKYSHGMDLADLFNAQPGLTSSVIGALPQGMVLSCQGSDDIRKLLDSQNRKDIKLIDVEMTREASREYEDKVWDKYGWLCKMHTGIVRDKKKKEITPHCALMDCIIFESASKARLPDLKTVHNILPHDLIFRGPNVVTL
Sequence of Alpha-galactosidase (Coffea arabica) (Q42656 whole entry, looked up): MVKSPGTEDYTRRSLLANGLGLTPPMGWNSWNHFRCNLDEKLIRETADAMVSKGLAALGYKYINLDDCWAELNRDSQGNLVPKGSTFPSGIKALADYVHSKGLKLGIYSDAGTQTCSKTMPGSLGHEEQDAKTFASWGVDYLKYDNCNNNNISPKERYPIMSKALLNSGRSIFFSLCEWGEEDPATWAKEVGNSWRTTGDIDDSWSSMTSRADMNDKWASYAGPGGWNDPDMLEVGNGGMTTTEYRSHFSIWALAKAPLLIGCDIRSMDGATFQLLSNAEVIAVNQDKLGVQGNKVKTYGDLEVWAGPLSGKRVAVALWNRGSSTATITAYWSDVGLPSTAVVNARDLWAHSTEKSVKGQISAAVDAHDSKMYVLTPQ

COc1ccc(C2CC(c3ccccc3)=NN2c2ccc(S(N)(=O)=O)cc2)cc1 (configuration not stated)
-0.201%: activity change, negative = inhibition [5]
inactive: Potency [1] | Potency [2] | Potency [3] | Potency [4]

CC/C=C\[C@H](O)[C@H](O)C1=C(C)C(=O)[C@]2(O1)C(=O)N[C@@](OC)(C(=O)c1ccccc1)C2O (some centres not stated)
inactive: Potency [1] | Potency [2] | Potency [3]

Cc1nccc2c1[nH]c1ccc(Br)cc12
inactive: Potency [1] | Potency [2] | Potency [3]

O=c1[nH]nc(OCCCc2ccc(Cl)cc2)c(NCc2cccnc2)c1Br
inactive: Potency [1] | Potency [2] | Potency [3] | Potency [4]
-25.1%: activity change, negative = inhibition [5]

CN1CCN(c2cccc(Nc3nc4c(-c5ccc(S(C)(=O)=O)cc5)cccn4n3)c2)CC1
inactive: Potency [1] | Potency [2] | Potency [3] | Potency [4]

Cc1ccc(S(=O)(=O)N[C@@H](Cc2ccccc2)C(=O)CCl)cc1
active: Potency [8] 7.08 µM
inactive: outcome [6] | outcome [7] | outcome [9] | Potency [1] | Potency [2] | Potency [3] | Potency [4]

Fc1ccc(CNc2ncnc3ccc(F)cc23)cc1
active: Potency [1] 19.3 µM | Potency [3] 24.3 µM | Potency [5] 8.91 µM
inactive: Potency [2]

O=C(O)C1(Cc2cccc(Nc3nccs3)n2)CCC(Oc2cccc(Cl)c2F)CC1 (configuration not stated)
inactive: Potency [1] | Potency [2] | Potency [3] | Potency [4]
active: Potency [10] 10.8 µM | Potency [11] 12.1 µM

COc1cc2ncnc(Nc3cccc(Cl)c3)c2cc1OC
0.792%: activity change, negative = inhibition [5]
inactive: outcome [6] | outcome [7] | Potency [8] | outcome [9] | Potency [1] | Potency [2] | Potency [3] | Potency [4]

CC1(C)CCC[C@@]2(C)C1CC[C@@](C)(O)[C@@H]2CC[C@@](C)(O)C1CO1 (some centres not stated)
inactive: Potency [1] | Potency [2] | Potency [3]

CN(Cc1nc2c(N)nc(N)nc2[nH]c1=O)c1ccc(C(=O)NC(CCC(=O)O)C(=O)O)cc1 (configuration not stated)
inactive: Potency [1] | Potency [2] | Potency [3]

Nc1ncnc2c1nc(Cl)n2[C@@H]1O[C@H](CO)[C@@H](O)[C@@H]1O
inactive: Potency [1] | Potency [2] | Potency [3] | Potency [4]
